Most compounds without a hit are left out; they make up all but 10% or so of the library.
Luciferase inh: inhibitors of firefly (Photinus pyralis) luciferase; P08659; purified P. pyralis luciferase, luminescence, biochemical; Potency, µM (doses to about 115 µM), usual class: inhibitors; 2.5% of 76,000 active; AID 1347043; note: nearly all actives have a fitted effect of over 65% in size
Target sequence (P08659 whole entry, looked up): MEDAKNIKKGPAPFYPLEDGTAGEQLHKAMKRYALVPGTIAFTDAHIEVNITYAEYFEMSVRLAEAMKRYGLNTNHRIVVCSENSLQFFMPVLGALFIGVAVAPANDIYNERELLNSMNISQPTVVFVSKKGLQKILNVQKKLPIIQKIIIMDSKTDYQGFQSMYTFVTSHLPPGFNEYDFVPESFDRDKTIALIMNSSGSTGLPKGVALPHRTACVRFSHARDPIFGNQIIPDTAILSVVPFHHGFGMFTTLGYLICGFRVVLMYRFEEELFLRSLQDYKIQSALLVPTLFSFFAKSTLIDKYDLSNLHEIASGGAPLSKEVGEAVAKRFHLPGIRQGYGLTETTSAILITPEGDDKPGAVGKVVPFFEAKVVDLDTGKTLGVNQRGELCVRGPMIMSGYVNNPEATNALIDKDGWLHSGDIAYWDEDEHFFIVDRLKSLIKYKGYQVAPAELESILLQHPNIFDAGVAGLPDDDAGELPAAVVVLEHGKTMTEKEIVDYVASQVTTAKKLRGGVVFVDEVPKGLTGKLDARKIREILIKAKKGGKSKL
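Inhibitors were tested against purified firefly luciferase in a biochemical, low-substrate format (both substrates at 10uM) and luminescence measured with a CCD imager.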
HEK293 tox: cytotoxic compounds in HEK 293 cells; HEK 293 viability, ATP luminescence (CellTiter-Glo), 48-72 h; Potency, µM (series often up to 115 µM), hits mostly inhibitors; 6.6% of 94,000 active; note: nearly all actives have a fitted effect of over 60% in size
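HEK 293 cells seeded at 250 cells/well were exposed to compound for 48 or 72 hr at 37 degree Celsius. Viability taken as ATP content by CellTiter-Glo luminescence.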
3T3 cytotox: NIH 3T3 cell cytotoxicity; NIH 3T3 viability, CellTiter-Glo ATP luminescence, 48-72 h; Potency, µM (series often up to 96.7 µM), most hits filed as inhibitors; 4.3% of 94,000 active; note: nearly all actives have a fitted effect of over 55% in size
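Viability of NIH 3T3 cells after 48 or 72 hr compound treatment at 37 °C was assessed by CellTiter-Glo, with luminescence imaged following a 10 min room-temperature step.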
GPT2 inh: inhibitors of human GPT2 alanine aminotransferase; Potency, µM (top dose mostly 57.7 µM), usual class: inhibitors; Q8TD30; Recombinant GPT2, coupled pyruvate oxidase/HRP Amplex Red fluorescence; 0.25% of 100,000 active; note: nearly all actives have a fitted effect of over 60% in size
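Fluorescence of coupled pyruvate oxidase/HRP/Amplex Red system (50uM Amplex, 30 min, dark) reports pyruvate formed by GPT2. Enzyme reaction: 10ng/uL GPT2, 2mM L-alanine, 250uM a-KG, 30 min room temperature, pH 7.5; 50uM AOA control.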
NPR1 antag: blocks ANP-stimulated signaling of human Npr1 receptor | P16066 | AID 1347048 | Potency, µM (series often up to 46.3 µM), usual class: inhibitors | 1.6% of 76,000 active | HEK293 hNpr1 GloSensor cGMP, ANP-stimulated luminescence; calls by dose curve; note: nearly all actives have a fitted effect of over 60% in size
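Compound pre-incubated 30 min at room temperature on GloSensor-loaded HEK293 cells stably carrying hNpr1 and the pGS-40F cGMP biosensor. Stimulation uses hNppA at 0.1 nM final; luminescence is taken at baseline and 20 min post-agonist.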
Each line names hits and unclear results; the compound was inactive in the other large screens; ! = not confirmed by another sample. Unless noted, calls come from the whole dose curve; as a rule, active = well fitted curve in the direction sought with a large enough effect; inconclusive = small, poorly fitted or top-dose-only effect, or another doubt; inactive = no such curve, though single readings can be large; an effect the other way counts as inactive or inconclusive.

COCCN(C)C[C@H]1C[C@@H](CO)CN(C(=O)Cc2ccc(C)c(C)c2)C1	none
O=C(C1CCCN1C(=O)c1ccc(Cl)nc1)N1CCC(N2CCOCC2=O)CC1 (stereo not given)	none (no result: Luciferase inh, NPR1 antag)
COC(=O)N1CCN(c2nccc(Nc3ccccc3F)n2)CC1	HEK293 tox 89µM, 3T3 cytotox inconclusive (no result: Luciferase inh, NPR1 antag)
CN1CCCCCC1C(=O)N1CCN(c2ccc(C#N)cn2)CC1 (stereo not given)	none
CCOc1ccc(CN2CCOc3ccc(C(=O)NCc4ccccc4F)cc3C2)cc1	HEK293 tox 39.8µM, 3T3 cytotox inconclusive, NPR1 antag inconclusive
O=C(c1ccc(C(F)(F)F)cc1)N1CCc2nc(C3CC3)nc(-c3ccc(Cl)cc3)c2CC1	HEK293 tox 28.2µM, 3T3 cytotox inconclusive
CC1(C(=O)NCCCn2ccnc2)CCc2cnc(NCc3ccccc3)nc21 (stereo not given)	3T3 cytotox 31.6µM
COCC1CN(C)CC12CCN(C(=O)CCCc1ccccc1)CC2 (stereo not given)	HEK293 tox inconclusive, 3T3 cytotox inconclusive
CCOc1ccccc1NC(=O)Cn1c(-c2ccccc2)nc(C)c(CCO)c1=O	none
CC1(O)CCCN(c2ccc(-c3nc(CCCc4ccccc4)no3)cn2)C1 (stereo not given)	Luciferase inh 35.5µM, HEK293 tox 31.6µM, 3T3 cytotox inconclusive, NPR1 antag inconclusive
COc1ccc(-c2[nH]nc3ncc(-c4ccccc4O)nc23)c(C)c1	HEK293 tox 28.2µM, 3T3 cytotox inconclusive
O=C(NCC1CCN(c2cc(-c3ccc(Cl)cc3)[nH]n2)CC1)c1ccc[nH]1	HEK293 tox inconclusive, 3T3 cytotox 22.4µM
CN1c2cc(C(=O)NCc3ccc(F)cc3)ccc2C(=O)N2CCCC21 (stereo not given)	HEK293 tox inconclusive
COc1ccc(CC(=O)N2CCC3(CC2)CC(c2cccc(C(F)(F)F)c2)=NO3)cc1	HEK293 tox 39.8µM, 3T3 cytotox inconclusive (no result: Luciferase inh, GPT2 inh, NPR1 antag)
COc1ccc(C2Cn3cnc(C(=O)N4CCC(C(=O)Nc5ccccc5)CC4)c3CO2)cc1 (stereo not given)	Luciferase inh inconclusive
c1ccc(-c2noc(-c3cncnc3N3CCN(c4ccccc4)CC3)n2)cc1	Luciferase inh inconclusive, HEK293 tox 44.7µM, 3T3 cytotox inconclusive
COC(=O)CNC(=O)C1CCCN1C(=O)c1cccc(-c2cccc(OC)c2)c1 (stereo not given)	HEK293 tox 44.7µM, 3T3 cytotox inconclusive (no result: Luciferase inh, NPR1 antag)
CNCCN1C(=O)CC[C@H]2CN(Cc3cc(C4CCCCC4)no3)CC[C@H]21	HEK293 tox inconclusive
Cc1ccc2oc([C@H]3CCN(Cc4c[nH]c5ccccc45)C3)nc2c1	HEK293 tox 31.6µM, 3T3 cytotox 56.2µM, GPT2 inh inconclusive, NPR1 antag inconclusive
O=C1CCC2(CNC(=O)c3ccncc3)CCCC=C2N1 (stereo not given)	none
COC(=O)c1ccc2nc(CO[C@H]3CN(Cc4ncccc4C)C[C@H]3F)[nH]c2c1	none
O[C@@H]1C[C@@H](c2nc(-c3ccc4c(c3)OCO4)no2)N(CCCc2ccccc2)C1	Luciferase inh 35µM, HEK293 tox inconclusive, 3T3 cytotox inconclusive
O=C(c1cccc(OC(F)(F)F)c1)N1CCN(c2cc(-c3ccc(F)cc3)[nH]n2)CC1	HEK293 tox inconclusive, 3T3 cytotox 35µM, NPR1 antag inconclusive
COc1ccc(CC2CCOC3(CCN(C(=O)CC(C)C)CC3)C2)cc1 (stereo not given)	HEK293 tox inconclusive, 3T3 cytotox inconclusive, NPR1 antag inconclusive
CC1CCN(C(=O)C2N(C(C)C)C(=O)C23CCCC3)CC1 (stereo not given)	none
COc1ccc(-c2ccccc2C(=O)N2CCC(NC(=O)c3ccccc3F)CC2)nn1	none (no result: Luciferase inh, GPT2 inh, NPR1 antag)
COCCn1ncc(N2CCCC(CC(=O)Nc3cc(OC)cc(OC)c3)C2)cc1=O (stereo not given)	3T3 cytotox inconclusive
O=C(NC1CC1)c1nc(-c2ccc(Cl)cc2Cl)c2ccccn12	HEK293 tox 35µM, 3T3 cytotox inconclusive
Cc1noc(-c2ccc3c(c2)OCO3)c1C(=O)NC(C)CCc1ccccc1 (stereo not given)	HEK293 tox 44.7µM, 3T3 cytotox inconclusive
COC1CCN(C(=O)c2ccnc(-c3nnc4ccc(Nc5ccccc5)nn34)c2)CC1	HEK293 tox 89.1µM, 3T3 cytotox inconclusive
Cc1cc(C(=O)Nc2ccc([C@H]3OCC(=O)N(CC(=O)N(C)C)[C@@H]3CO)cc2)nn1C	none
COc1ccc(-c2[nH]nc3ncc(-c4ccc([S+](C)(=O)[O-])cc4)nc23)c(C)c1	HEK293 tox 56.2µM, 3T3 cytotox inconclusive
CCN(CC)C(=O)c1csc(-c2cccc(OC(C)C)c2)n1	HEK293 tox 39.8µM, 3T3 cytotox inconclusive, NPR1 antag inconclusive
COc1ccccc1Nc1ccnc(N2CCN(C(=O)NC3CCCC3)CC2)n1	HEK293 tox 44.7µM, 3T3 cytotox 31.6µM (no result: Luciferase inh, NPR1 antag)
COc1ccccc1-c1ccc(C(=O)N2CCC(NC(C)=O)CC2)cc1	HEK293 tox inconclusive (no result: Luciferase inh, NPR1 antag)
Cc1nn2c(c1-c1ccccc1OCc1ccccc1)N(C(=O)c1ccn(C)n1)CCC2	3T3 cytotox inconclusive
Oc1ccccc1-c1cnc2n[nH]c(-c3ccc4c(c3)OCO4)c2n1	Luciferase inh inconclusive, HEK293 tox inconclusive, 3T3 cytotox inconclusive
CSc1ccc(-c2cccc(C(=O)NCCNC(=O)Cc3ccccn3)c2)cc1	none (no result: Luciferase inh, NPR1 antag)
O=C(c1ccccc1F)N1CCC2(CC1)Cc1ccccc1NC2=O	HEK293 tox 50.1µM, 3T3 cytotox inconclusive
Cc1ccsc1CN1CCn2c(nnc2[C@@H]2C[C@@H](O)CN2C)C1	none
COCCNc1ncc(-c2ccnc(C)c2)c2c1OCC2	HEK293 tox inconclusive, 3T3 cytotox inconclusive
Cc1cc2nc3n(c(=O)c2n1CC(=O)NCCCc1ccccc1)CCCCC3	HEK293 tox inconclusive
CC1(C)NC(=O)N(CC(=O)N2CCc3nc(-c4cccnc4)[nH]c3C2)C1=O	none
Cc1noc(C)c1-c1cc2cc(CO)oc2c(NCc2cccc(F)c2)n1	HEK293 tox inconclusive, 3T3 cytotox 25.1µM
Cc1ccc(-c2noc(-c3nc(-c4ccccn4)no3)n2)cc1	Luciferase inh 18µM
O=C(NC1CCCC1)N1CCN(c2nccc(Nc3ccccc3Cl)n2)CC1	HEK293 tox 39.8µM, 3T3 cytotox inconclusive (no result: Luciferase inh, NPR1 antag)
O=C(NCCCc1ccccc1)c1n[nH]c2c1CN(C(=O)c1ccc(F)cc1)CC2	HEK293 tox inconclusive, 3T3 cytotox 28µM
COc1ccc(NC(=O)c2cc3sc(C)c(CN4CCCCC4)c3[nH]2)cc1OC	HEK293 tox inconclusive, 3T3 cytotox 40µM, GPT2 inh inconclusive
Cc1cnn(CC(=O)N2CCc3nn(C)c(=O)n3CC2)c1	none

Compound activity as filed in PubChem.
